The target of assay [1] is MAP/microtubule affinity-regulating kinase 3 (Homo sapiens) (UniProt P27448). The following applies: at 1 µM.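 Note: reported values are averaged percent inhibition of MARK3.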
The target of assay [2] is T1, MAP/microtubule affinity-regulating kinase 4 (Homo sapiens) (UniProt Q96L34).
T1 sequence (whole entry): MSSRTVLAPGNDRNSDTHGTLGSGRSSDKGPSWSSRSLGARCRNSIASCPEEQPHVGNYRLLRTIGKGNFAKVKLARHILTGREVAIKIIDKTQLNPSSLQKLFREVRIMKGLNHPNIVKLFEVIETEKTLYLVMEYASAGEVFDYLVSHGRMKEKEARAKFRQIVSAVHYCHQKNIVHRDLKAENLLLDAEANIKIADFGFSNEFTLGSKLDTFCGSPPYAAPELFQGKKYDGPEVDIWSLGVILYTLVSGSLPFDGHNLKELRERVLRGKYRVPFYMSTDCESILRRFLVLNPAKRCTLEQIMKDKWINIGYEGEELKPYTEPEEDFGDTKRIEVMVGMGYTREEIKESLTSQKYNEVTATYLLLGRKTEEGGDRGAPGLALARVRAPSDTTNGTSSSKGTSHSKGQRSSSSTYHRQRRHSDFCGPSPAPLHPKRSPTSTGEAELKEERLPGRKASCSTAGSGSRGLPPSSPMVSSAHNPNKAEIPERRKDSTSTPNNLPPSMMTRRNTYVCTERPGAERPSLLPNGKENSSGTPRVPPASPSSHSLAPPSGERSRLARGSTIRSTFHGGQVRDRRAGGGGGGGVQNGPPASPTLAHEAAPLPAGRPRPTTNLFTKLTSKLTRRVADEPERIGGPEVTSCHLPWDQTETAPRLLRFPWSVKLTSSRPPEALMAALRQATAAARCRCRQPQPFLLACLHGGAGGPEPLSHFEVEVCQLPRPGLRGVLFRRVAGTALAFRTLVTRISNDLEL
The conditions noted are these: at 0.1 µM.

The target of assay [3] is T1, MAP/microtubule affinity-regulating kinase 4 (Homo sapiens). The conditions noted are these: at 1 µM.
For assay [4], the target named is Maternal embryonic leucine zipper kinase (Homo sapiens) (UniProt Q14680). The following applies: at 0.1 µM.
For assay [5] the target is unchanged. The conditions noted are these: at 1 µM.
The target in assay [6] is MAP kinase-interacting serine/threonine-protein kinase 1 (Homo sapiens) (UniProt Q9BUB5). The conditions noted are these: at 0.1 µM.
Assay [7] shares this target. The following applies: at 1 µM.
Assay [8] deals with MAP kinase-interacting serine/threonine-protein kinase 2 (Homo sapiens) (UniProt Q9HBH9). The following applies: at 0.1 µM.
For assay [9] the target is unchanged. The following applies: at 1 µM.
The target of assay [10] is Serine/threonine-protein kinase MARK2 (Homo sapiens) (UniProt Q7KZI7). The conditions noted are these: at 0.1 µM.
Assay [11] shares this target. The following applies: at 1 µM.
For assay [12], the target named is PAS domain-containing serine/threonine-protein kinase (Homo sapiens) (UniProt Q96RG2). The following applies: at 0.1 µM.
Assay [13] shares this target. The following applies: at 1 µM.
In assay [14] the target is Phosphorylase b kinase gamma catalytic chain, skeletal muscle/heart isoform (Homo sapiens) (UniProt Q16816). The following applies: at 0.1 µM.
Assay [15] has the same target. The conditions noted are these: at 1 µM.
For assay [16], the target named is T2, Phosphorylase b kinase gamma catalytic chain, liver/testis isoform (Homo sapiens) (UniProt P15735).
T2 sequence (whole entry): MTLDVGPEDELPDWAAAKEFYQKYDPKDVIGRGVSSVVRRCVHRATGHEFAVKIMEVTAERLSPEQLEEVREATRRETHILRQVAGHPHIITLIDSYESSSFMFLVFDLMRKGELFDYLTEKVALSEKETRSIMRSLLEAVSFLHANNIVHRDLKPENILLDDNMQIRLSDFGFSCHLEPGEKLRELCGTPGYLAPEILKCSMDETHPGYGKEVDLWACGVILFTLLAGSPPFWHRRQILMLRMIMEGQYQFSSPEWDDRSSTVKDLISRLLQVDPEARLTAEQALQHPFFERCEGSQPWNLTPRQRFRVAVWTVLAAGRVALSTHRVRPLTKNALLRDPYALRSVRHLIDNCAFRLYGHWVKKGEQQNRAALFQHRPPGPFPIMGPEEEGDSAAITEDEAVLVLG
The conditions noted are these: at 0.1 µM.

In assay [17] the target is T2, Phosphorylase b kinase gamma catalytic chain, liver/testis isoform (Homo sapiens). The following applies: at 1 µM.
The target of assay [18] is Serine/threonine-protein kinase pim-1 (Homo sapiens) (UniProt P11309). The following applies: at 0.1 µM.
For assay [19] the target is unchanged. The conditions noted are these: at 1 µM.
For assay [20], the target named is Serine/threonine-protein kinase pim-2 (Homo sapiens) (UniProt Q9P1W9). The following applies: at 0.1 µM.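 Note: reported value is the mean percent inhibition of PIM2, measured in the GSK PKIS kinase inhibitor set screen.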
Serine/threonine-protein kinase pim-2 (Homo sapiens), sequence (Q9P1W9 whole entry, looked up): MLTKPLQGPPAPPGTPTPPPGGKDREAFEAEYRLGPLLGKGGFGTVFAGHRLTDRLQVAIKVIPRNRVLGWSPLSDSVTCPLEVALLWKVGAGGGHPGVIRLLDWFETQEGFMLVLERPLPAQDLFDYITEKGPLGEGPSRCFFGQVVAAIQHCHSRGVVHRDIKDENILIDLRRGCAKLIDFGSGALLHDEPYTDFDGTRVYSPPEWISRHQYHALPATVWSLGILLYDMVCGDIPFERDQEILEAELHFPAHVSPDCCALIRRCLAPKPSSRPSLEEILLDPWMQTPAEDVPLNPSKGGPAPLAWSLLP

Phosphorylase b kinase gamma catalytic chain, skeletal muscle/heart isoform (Homo sapiens), sequence (Q16816 whole entry, looked up, canonical isoform): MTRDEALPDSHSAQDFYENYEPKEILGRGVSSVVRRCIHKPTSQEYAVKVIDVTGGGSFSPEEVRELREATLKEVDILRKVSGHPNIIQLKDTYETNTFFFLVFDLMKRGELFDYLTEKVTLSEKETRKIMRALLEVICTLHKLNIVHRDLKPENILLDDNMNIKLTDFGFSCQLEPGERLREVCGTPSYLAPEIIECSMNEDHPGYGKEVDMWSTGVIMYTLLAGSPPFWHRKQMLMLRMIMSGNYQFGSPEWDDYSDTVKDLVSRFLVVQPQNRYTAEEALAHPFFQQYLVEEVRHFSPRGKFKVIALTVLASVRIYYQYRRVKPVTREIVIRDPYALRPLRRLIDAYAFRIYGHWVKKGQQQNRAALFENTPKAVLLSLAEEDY
PAS domain-containing serine/threonine-protein kinase (Homo sapiens), sequence (Q96RG2 whole entry, the tested form may be a part): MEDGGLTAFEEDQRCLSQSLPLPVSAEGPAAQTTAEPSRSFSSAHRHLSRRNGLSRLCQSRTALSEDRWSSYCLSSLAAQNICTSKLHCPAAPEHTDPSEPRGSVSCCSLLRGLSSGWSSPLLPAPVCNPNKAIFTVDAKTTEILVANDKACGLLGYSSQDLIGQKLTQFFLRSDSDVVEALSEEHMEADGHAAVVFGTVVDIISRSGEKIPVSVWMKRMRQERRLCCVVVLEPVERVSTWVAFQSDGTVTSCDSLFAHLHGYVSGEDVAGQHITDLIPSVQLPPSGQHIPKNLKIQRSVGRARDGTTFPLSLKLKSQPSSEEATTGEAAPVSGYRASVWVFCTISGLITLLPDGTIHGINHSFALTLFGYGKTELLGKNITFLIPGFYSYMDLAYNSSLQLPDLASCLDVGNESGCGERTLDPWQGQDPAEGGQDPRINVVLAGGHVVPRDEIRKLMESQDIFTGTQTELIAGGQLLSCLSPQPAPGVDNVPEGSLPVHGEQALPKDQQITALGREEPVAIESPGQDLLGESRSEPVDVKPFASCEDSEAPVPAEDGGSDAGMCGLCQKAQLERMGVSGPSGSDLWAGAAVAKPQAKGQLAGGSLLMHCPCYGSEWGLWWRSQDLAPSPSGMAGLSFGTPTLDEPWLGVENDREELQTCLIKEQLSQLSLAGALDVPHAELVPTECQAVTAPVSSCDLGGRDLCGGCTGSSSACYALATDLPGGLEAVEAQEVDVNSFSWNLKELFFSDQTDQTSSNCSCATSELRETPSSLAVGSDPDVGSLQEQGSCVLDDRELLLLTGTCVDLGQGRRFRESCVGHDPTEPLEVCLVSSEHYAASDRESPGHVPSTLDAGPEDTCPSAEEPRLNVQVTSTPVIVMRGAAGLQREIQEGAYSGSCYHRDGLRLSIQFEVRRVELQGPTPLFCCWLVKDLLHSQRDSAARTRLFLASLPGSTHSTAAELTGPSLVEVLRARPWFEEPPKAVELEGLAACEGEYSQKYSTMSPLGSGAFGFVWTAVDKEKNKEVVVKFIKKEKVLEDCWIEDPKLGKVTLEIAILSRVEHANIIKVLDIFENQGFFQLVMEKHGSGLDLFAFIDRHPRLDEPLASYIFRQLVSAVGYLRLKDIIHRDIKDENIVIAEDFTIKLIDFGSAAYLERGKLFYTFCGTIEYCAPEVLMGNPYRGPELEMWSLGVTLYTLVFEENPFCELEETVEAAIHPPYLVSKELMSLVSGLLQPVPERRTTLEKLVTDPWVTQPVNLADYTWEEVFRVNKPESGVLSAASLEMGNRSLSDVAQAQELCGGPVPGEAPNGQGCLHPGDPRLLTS
Maternal embryonic leucine zipper kinase (Homo sapiens), sequence (Q14680 whole entry, looked up): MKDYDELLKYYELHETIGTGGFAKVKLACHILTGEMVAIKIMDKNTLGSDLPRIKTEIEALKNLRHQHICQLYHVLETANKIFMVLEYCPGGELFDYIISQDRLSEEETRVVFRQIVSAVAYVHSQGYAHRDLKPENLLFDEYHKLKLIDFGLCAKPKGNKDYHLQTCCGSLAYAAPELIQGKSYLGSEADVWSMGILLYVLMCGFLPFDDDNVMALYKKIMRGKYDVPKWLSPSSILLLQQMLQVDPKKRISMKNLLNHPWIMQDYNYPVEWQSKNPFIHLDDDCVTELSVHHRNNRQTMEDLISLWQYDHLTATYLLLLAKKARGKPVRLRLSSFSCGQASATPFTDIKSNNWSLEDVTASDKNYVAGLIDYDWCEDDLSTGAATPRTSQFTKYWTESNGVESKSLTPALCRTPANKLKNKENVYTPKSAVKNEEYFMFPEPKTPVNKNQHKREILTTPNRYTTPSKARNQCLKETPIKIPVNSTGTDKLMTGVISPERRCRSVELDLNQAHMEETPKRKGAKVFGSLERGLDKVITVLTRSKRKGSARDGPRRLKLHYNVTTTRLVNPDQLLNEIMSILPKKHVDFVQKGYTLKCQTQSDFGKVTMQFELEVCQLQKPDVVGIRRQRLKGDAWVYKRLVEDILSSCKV
MAP kinase-interacting serine/threonine-protein kinase 2 (Homo sapiens), sequence (Q9HBH9 whole entry, looked up): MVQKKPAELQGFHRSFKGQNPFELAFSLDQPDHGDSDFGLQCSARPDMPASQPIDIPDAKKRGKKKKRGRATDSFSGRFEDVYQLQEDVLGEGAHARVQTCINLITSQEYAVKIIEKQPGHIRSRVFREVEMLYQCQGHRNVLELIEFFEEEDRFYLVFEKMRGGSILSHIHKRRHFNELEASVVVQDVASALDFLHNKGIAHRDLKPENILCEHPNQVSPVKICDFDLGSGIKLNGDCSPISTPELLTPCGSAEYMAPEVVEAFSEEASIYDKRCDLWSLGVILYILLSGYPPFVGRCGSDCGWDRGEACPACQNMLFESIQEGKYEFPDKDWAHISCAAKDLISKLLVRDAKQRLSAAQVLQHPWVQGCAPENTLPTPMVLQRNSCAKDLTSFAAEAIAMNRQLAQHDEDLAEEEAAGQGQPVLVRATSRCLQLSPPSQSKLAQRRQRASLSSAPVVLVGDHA
Serine/threonine-protein kinase MARK2 (Homo sapiens), sequence (Q7KZI7 whole entry): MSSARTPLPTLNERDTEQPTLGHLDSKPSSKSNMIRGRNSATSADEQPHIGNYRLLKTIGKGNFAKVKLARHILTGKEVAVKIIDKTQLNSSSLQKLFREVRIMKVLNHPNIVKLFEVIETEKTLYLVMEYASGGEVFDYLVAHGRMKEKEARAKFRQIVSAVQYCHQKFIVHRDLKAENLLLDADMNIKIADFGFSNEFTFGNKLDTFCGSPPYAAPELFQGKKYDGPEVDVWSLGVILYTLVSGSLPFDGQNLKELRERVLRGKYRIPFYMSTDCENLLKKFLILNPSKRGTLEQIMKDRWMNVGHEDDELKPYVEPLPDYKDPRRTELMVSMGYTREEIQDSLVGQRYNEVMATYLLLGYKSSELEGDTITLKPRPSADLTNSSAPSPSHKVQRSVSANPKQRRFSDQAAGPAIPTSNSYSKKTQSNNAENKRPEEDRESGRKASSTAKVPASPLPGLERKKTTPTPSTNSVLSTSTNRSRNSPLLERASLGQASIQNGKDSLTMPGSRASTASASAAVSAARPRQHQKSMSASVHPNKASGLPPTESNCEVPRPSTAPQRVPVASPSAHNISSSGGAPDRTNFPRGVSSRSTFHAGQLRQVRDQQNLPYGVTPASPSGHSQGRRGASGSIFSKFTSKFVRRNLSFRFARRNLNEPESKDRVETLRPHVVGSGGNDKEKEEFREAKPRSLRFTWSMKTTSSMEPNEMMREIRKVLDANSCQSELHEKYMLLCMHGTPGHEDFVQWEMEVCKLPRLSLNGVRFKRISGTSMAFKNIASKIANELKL
MAP/microtubule affinity-regulating kinase 3 (Homo sapiens), sequence (P27448 whole entry, looked up): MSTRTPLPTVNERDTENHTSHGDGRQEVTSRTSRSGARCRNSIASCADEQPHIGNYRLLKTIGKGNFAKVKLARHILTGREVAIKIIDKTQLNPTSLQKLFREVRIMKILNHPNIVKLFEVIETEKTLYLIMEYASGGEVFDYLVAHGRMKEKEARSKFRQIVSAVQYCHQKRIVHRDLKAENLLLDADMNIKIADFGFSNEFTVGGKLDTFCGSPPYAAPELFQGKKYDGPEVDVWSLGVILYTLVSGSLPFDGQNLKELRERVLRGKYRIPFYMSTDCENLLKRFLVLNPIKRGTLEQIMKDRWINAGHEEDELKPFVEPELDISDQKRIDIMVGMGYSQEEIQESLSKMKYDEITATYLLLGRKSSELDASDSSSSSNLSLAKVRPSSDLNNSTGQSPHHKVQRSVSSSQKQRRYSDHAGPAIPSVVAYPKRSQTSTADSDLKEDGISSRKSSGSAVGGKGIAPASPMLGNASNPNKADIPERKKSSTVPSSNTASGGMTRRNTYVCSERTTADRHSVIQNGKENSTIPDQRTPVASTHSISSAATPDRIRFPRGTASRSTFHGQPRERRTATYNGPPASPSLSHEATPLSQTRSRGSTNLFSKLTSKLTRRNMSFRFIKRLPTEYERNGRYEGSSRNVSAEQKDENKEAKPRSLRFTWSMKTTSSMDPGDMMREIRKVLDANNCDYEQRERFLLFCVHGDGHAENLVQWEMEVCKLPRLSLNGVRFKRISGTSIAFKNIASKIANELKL
Serine/threonine-protein kinase pim-1 (Homo sapiens), sequence (P11309 whole entry, looked up): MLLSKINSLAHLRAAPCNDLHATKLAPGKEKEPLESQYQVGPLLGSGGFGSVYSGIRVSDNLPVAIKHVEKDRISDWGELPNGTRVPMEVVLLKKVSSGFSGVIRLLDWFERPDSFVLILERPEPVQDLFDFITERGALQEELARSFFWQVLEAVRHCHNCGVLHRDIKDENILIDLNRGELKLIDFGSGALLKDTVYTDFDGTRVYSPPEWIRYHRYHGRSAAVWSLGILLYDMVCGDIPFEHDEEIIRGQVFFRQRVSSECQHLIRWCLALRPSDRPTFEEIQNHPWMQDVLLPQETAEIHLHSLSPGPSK

In general, inhibition refers to the relative decrease from the control value, in per cent. Consider `Fc1cccc(COc2ccc(Nc3ncnc4cc(-c5ccc[nH]5)sc34)cc2Cl)c1`, for which the inhibition in assay [1] is -1.25%; in [2], 1.49%; in [3], 1.57%; in assay [4] it was 4.24%; in assay [5], 5.38%; in assay [6], 1%. Further, the inhibition was 7.21% in [7]; 0.75% in assay [8]; 3.83% in assay [9]; -1.15% in assay [10]; 2.66% in assay [11]; -0.58% in [12]. The inhibition in assay [13] was -0.43%; in [14] it was 3.19%; in assay [15], 3.62%; in [16] it was 2.24%; in [17] it was 2.18%; in [18], -0.5%. For the same molecule, the inhibition in assay [19] is 1.01%; in assay [20] it was -3.43%.

`CC(=O)Nc1cccc(C#Cc2cncnc2Nc2ccc(OCc3cccc(F)c3)c(Cl)c2)n1`: the inhibition was 3.05% in [1]; 0.52% in assay [2]; 0.84% in [3]; -2.29% in assay [4]; -2.61% in assay [5]; 0.9% in assay [6]. Moreover, the inhibition is 18.7% in assay [7]; 3.48% in assay [8]; 14.3% in [9]; 1.78% in assay [10]; -0.36% in [11]; 1.79% in [12]. In addition, the inhibition stood at 6.21% in assay [13]; 1.84% in [14]; 3.66% in [15]; 0.59% in assay [16]; 6.86% in assay [17]; 1.5% in assay [18]. Moreover, the inhibition worked out at 0.89% in [19] and 0.58% in assay [20].

For `CCc1cccc(NC(=O)Nc2ccc(Oc3ccc4nc(NC(=O)OC)[nH]c4c3)cc2)c1`, the inhibition is 3.47% in [1]; -0.22% in assay [2]; -1.15% in [3]; -0.95% in assay [4]; 2.29% in assay [5]; 5.71% in assay [6]. Moreover, the inhibition in assay [7] is 15.8%; in assay [8], 4.24%; in assay [9], 12.2%; in assay [10], 2.55%; in [11], -0.89%; in [12], 1.41%. Further, the inhibition in assay [13] is 1.44%; in [14], -0.84%; in assay [15], 2.94%; in assay [16], 3.07%; in assay [17], 3.57%; in assay [18], 1.27%. Moreover, the inhibition in [19] is 0.49%; in assay [20] it was -0.87%.

With `NC(=O)c1cccc(Nc2nccc(Nc3cccc4[nH]ncc34)n2)c1`, the inhibition is 11.9% in [1]; 1.34% in assay [2]; 11.8% in assay [3]; -1.78% in assay [4]; 8.97% in assay [5]; 0.69% in assay [6]. Also, the inhibition was 25.3% in [7]; 0.64% in [8]; 23.7% in assay [9]; 0.92% in [10]; 10.3% in assay [11]; 0.03% in assay [12]. For the same molecule, the inhibition in assay [13] was 1.81%; in assay [14], 0.63%; in assay [15], 12.6%; in assay [16] it was -5.45%; in assay [17] it was -1.62%; in [18], 0.6%. Besides, the figures for the inhibition in assay [19] and in assay [20] were 1.43% and 0.4%, respectively.

With `[O-][S+]1CCN(Cc2ccc(-c3ccc4ncnc(Nc5ccc(OCc6ccccc6)c(F)c5)c4c3)o2)CC1`, the inhibition in [1] was determined as 1.39%; in assay [2], 0.67%; in [3] it was 1.47%; in [4], 2.88%; in assay [5], 1.82%; in assay [6], 2.24%. Also, the inhibition was 4.41% in [7]; 1.32% in assay [8]; 9.37% in [9]; -1.34% in [10]; 0.88% in assay [11]; -0.22% in assay [12]. For the same molecule, the inhibition in assay [13] was -1.35%; in assay [14] it was 1.18%; in assay [15] it was -5.45%; in assay [16], 2.22%; in assay [17] it was 0.5%; in assay [18] it was 0.8%. Also, the figures for the inhibition in assay [19] and in assay [20] were 0.1% and -0.49%, respectively.
